# Reference: PubChem BioAssay AID1745847 (National Center for Advancing Translational Sciences (NCATS), 2022)
# In all, about 2,100 compounds went through this assay and about 670 (32%) were called active. Another 50% or so got no clear call; they are omitted. This is one part of the list. Unmarked numbers belong to inactive results. Calls follow the shape of the dose curve; as a rule, active = well fitted inhibition curve with a large enough effect; inconclusive = small, poorly fitted or top-dose-only effect; inactive = no such curve, though single readings can be large or run the other way.
# Assay: CMV-Luciferase Counterscreen for Inhibitors of ATXN expression; also: nearly all actives have a fitted effect of over 55% in size
# Details: HEK-293 CMV-luciferase reporter, luminescence, 24 h; series mostly up to 57.5 µM; activity change, negative = inhibition: at the top concentration
# % is scaled to controls: 0 for no effect and ±100 for the full control effect; potency is read from the fitted curve at half-maximal effect.
Compound,"activity change, negative = inhibition",Potency
COc1ccc(-c2cc(C3CCN(c4ccc(C(C)=O)cc4[N+](=O)[O-])CC3)[nH]n2)cc1,–,11.2 µM (active)
COc1ccc(CC(N)c2csc(NC(=O)c3cc(C(C)(C)C)nn3Cc3ccccc3)n2)cc1 (stereo unspecified),-13.8% [at 11.4 µM],–
CCOC(=O)c1c(NC(=O)COC(=O)Cn2cnc3ccccc32)sc(C)c1C,20.6%,–
COc1ccc(-n2nc(C(=O)NCC(=O)Nc3cccc(Cl)c3)c3ccccc3c2=O)cc1OC,11.4%,–
Cc1cccc2c1-c1sc(C(=O)Nc3ccccc3N3CCN(C)CC3)cc1CO2,–,22.4 µM (active)
Oc1[nH]c2ccc(Br)cc2c1N=NC(=S)N1CCOCC1,43.7% [at 11.4 µM],–
Cc1[nH]n2c(=O)cc(C(C)(C)C)nc2c1-c1ccccc1,–,3.55 µM (active)
CCC(=O)OC1(C(C)=O)CCC2C3CCC4=CC(=O)CCC4(C)C3CCC21C (stereo unspecified),-21.7%,–
Cc1cc(N2CCN(Cc3nc(-c4ccc(Cl)cc4)oc3C)CC2)cc(C)n1,–,25.1 µM (active)
CN1C/C(=C/c2cccnc2)C(=O)/C(=C/c2cccnc2)C1,-8.05% [at 11.4 µM],–
CN(C)CCNc1ncnc2c1sc1nc(N3CCOCC3)c3c(c12)CC(C)(C)SC3,-18.2%,–
Cc1ccc(OCC(=O)c2cc(C)n(Cc3cccs3)c2C)c([N+](=O)[O-])n1,–,3.98 µM (active)
Cc1ccc(-c2cn(-c3ccc(OC(F)F)cc3)c3[n+]2CCCCC3)cc1,–,12.6 µM (active)
COc1ccc(Cn2c(-c3ccc(C)cc3)c[n+]3ccccc23)cc1,–,1 µM (active)
Cc1ccccc1C(=O)N1CCN(c2ccc(NC(=O)c3ccco3)cc2Cl)CC1,–,12.6 µM (active)
Cn1c(CCc2nc3ccccc3[nH]2)nnc1SCC#N,-22.2%,–
O=C(CSc1n[nH]c(-c2ccccn2)n1)Nc1ccc(Cl)cc1,–,0.794 µM (active)
CC[C@H]1CN2CCc3cc(OC)c(OC)cc3[C@@H]2C[C@@H]1C[C@H]1NCCc2cc(OC)c(OC)cc21,–,0.0794 µM (active)
Cc1cc(C)nc(NNS(=O)(=O)c2ccc(F)c(Cl)c2)n1,-15.9% [at 11.4 µM],–
Cc1cc(Cl)c(C(=O)Nc2cccc(C(F)(F)F)c2)c(C)n1,–,17.8 µM (active)
CCOc1ccc(OCC)c(NC(=O)Nc2ccc3c(c2)N(C)C(=O)CS3)c1,–,22.4 µM (active)
